Laboratory results: PubChem BioAssay
Inconclusive results are not listed. Calls of active or inactive are those of the source.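 Rule for the calls, unless noted: active = viability at or below 30% in both replicate assays; inconclusive = viability at or below 30% in just one of the two assays; inactive = the rest.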

Key:
[1] = target: Pantothenate synthetase (Mycobacterium tuberculosis (strain ATCC 25618 / H37Rv)) (UniProt P9WIL5); assay: Recombinant Mtb pantothenate synthetase (PanC) inhibitors, coupled enzyme, confirmatory (AID 375; call rule not given here;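 note: 0% = full reaction with vehicle and 100% = no enzyme background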); conditions: coupled enzyme assay; at 10 µM, stronger effect = higher value
Pantothenate synthetase (Mycobacterium tuberculosis (strain ATCC 25618 / H37Rv)), sequence (P9WIL5 whole entry, looked up): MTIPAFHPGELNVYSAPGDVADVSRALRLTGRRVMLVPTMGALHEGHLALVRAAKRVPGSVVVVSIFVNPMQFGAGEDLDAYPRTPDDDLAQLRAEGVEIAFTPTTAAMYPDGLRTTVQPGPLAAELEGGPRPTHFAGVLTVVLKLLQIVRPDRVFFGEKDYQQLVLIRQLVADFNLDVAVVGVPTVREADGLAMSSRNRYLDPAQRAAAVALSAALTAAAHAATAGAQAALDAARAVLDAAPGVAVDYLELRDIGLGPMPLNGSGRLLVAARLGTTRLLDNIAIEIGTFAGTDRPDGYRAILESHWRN

[2] = HUVEC growth inhibition – cell-based, human, primary screen (AID 575); conditions: HUVEC proliferation, CellTiter-Glo luminescence, 72 h; at 10 µM; stronger effect = lower value;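 note: 100% = median of untreated cell wells with 0.1% DMSO on each plate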
[3] = growth inhibitors of H69AR lung tumor, primary screen, human, duplicate replicates (AID 580;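 active = viability at or under a set limit in both replicates, limit being median viability minus 3 SD, cut at about 48% in these data, passing the limit was not always enough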;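 note: 100% = mean luminescence of untreated wells and 0% = no signal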); conditions: H69AR lung tumor cells viability, ATP luminescence, 72 h; at 10 µM; stronger effect = lower value
[4] = reversal of MRP1-mediated doxorubicin resistance, pilot screen, H69AR cells, doxorubicin co-treatment (AID 601;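 active = viability loss from added drug above about 55%, and viability with drug at most 40%, in both replicates, limit read from the data, passing the limit was not always enough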); conditions: CellTiter-Glo, 72 h, at 10 µM; for differential viability (reversal): stronger effect = higher value
[5] = 384-well plate pilot, post-Golgi transport modulator project, inhibition of yeast transport mutant growth (AID 636; in the data active = inhibition above about 31%); conditions: absorbance 615 nm, about 18 h, stronger effect = higher value
[6] = growth suppression of yeast trafficking mutant, preliminary HTS, modulators of trafficking downstream of Golgi apparatus project, 1536-format plate, OD 615 nm (AID 637; in the data active = inhibition above about 30%); conditions: yeast transport mutant growth, absorbance 615 nm, 18 h; stronger effect = higher value
[7] = SK-BR-3 cell growth inhibitors, pilot screen, 24 h, human (AID 572;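 active = viability at or below 10% of carrier control in both of two separate runs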;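 note: compound exposure lasted between 18 and 24 h rather than exactly 24 h; 100% = carrier-treated control wells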); conditions: SK-BR-3 viability, CellTiter-Glo luminescence, at 10 µM, stronger effect = lower value
[8] = OD615 S. cerevisiae growth inhibition, permissive medium, pilot counter-assay, permissive growth control for S. cerevisiae lifespan shortening project (AID 705;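 active = growth inhibition above 25% in both replicates, a cutoff set 3 SD above the mean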); conditions: OD615, 24 h, at 10 µM, stronger effect = higher value
[9] = Restrictive medium S. cerevisiae growth inhibition, OD615, pilot screen of yeast lifespan reduction project, restrictive growth control (AID 706;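 active = growth inhibition above a set limit, 3 SD over mean compound inhibition, in both replicates, cut at about 43% in these data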;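 note: modified DeaD lifespan yeast strain shifted to restrictive glucose medium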); conditions: OD615, 48 h, at 10 µM, stronger effect = higher value
[10] = viability gain of MRP-1-high H69AR cells under doxorubicin, pilot screen, MRP-1 activator project, CellTiter-Glo, duplicate (AID 807;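 active = viability increase at or above a cutoff of the median across tested compounds plus 3 SD, cut at about 8.5% in these data, passing the limit was not always enough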;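 note: compound pretreatment 18-22 h then 72 h combined with doxorubicin; 0% = doxorubicin alone and 100% = vehicle without doxorubicin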); conditions: H69AR viability with doxorubicin, CellTiter-Glo luminescence; at 10 µM; stronger effect = higher value
[11] = growth suppression of beta-catenin knockout HCT116, pilot screen, human colon tumor cells (AID 823;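 active = cell viability at or below a set limit in both duplicate runs, the limit being the all-compound median minus 4 SD, cut at about 23% in these data, passing the limit was not always enough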;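 note: 0% = wells killed by 20 µM Hyamine and 100% = untreated DMSO cell wells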); conditions: CellTiter-Glo, 60 h, at 10 µM, stronger effect = lower value
[12] = growth suppression of PTEN-deleted HCT116, pilot screen, cell-based, HCT116 clonal line, CellTiter-Glo (AID 824;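 active = viability at or below 27.92% in each of two runs, the all-compound median minus 4 SD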;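 note: 0% = 20 µM Hyamine control and 100% = vehicle cell control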); conditions: 60 h, at 10 µM, stronger effect = lower value
[13] = inhibitors of the yeast RAM network, pilot screen, dse1pr::URA3 reporter, 5-FOA selection (AID 869;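 active = inhibition over a set limit, the all-compound mean plus 3 SD, in both replicate runs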;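 note: 0% = DMSO wells with no growth and 100% = 10 µM 1-NA-PP1 with full growth; RAM network block rescues cells from 5-FOA so hits raise OD615 growth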); conditions: S. cerevisiae dse1pr::URA3 5-FOA growth, OD615, 2 d, at 10 µM, stronger effect = higher value
[14] = H69AR cells + 2 uM doxorubicin, measured here: viability with 2 uM doxorubicin, stronger effect = lower value
[15] = H69AR cells, compound alone cytotoxicity

SMILES: O=C(CN1CCN(Cc2cccc(Cl)c2)C1=O)N1CCC2(CC1)OCCO2
- inhibition [1]: 2% (inactive)
- viability [2]: 87.6% (inactive)
- viability [3]: 89.5% (inactive)
- differential viability (reversal) ([4]; H69AR cells + 2 uM doxorubicin): -2.12% (inactive)
- viability [4, 14]: 91.7%
- viability [4, 15]: 89.5%
- inhibition [5]: -3.12% (inactive)
- inhibition [6]: -2.7% (inactive)

SMILES: O=C(Cn1cc(C(=O)c2ccccc2)c2ccccc21)NCc1ccco1
- inhibition [1]: 2% (inactive)
- viability [2]: 47.3% (inactive)
- viability [3]: 22.6% (active)
- differential viability (reversal) ([4]; H69AR cells + 2 uM doxorubicin): -47.2% (inactive)
- viability [4, 14]: 69.8%
- viability [4, 15]: 22.6%
- inhibition [5]: 2.47% (inactive)
- inhibition [6]: 6.51% (inactive)

SMILES: CN1[C@@H]2CC[C@H]1CC(OC(=O)C1C=Nc3ccccc31)C2 (stereo partly drawn)
- inhibition [1]: 4% (inactive)
- viability [7]: 86% (inactive)
- viability [2]: 82.4% (inactive)
- viability [3]: 83.3% (inactive)
- differential viability (reversal) ([4]; H69AR cells + 2 uM doxorubicin): -14.3% (inactive)
- viability [4, 14]: 97.7%
- viability [4, 15]: 83.3%
- inhibition [5]: 3.25% (inactive)
- inhibition [6]: 0.5% (inactive)

SMILES: CCOC(=O)c1c(N)n(Cc2ccco2)c2nc3ccccc3nc12
- growth inhibition [8]: -1.25% (inactive)
- growth inhibition [9]: 0.175% (inactive)
- viability increase [10]: -6.16% (inactive)
- viability [11]: 83.3% (inactive)
- viability [12]: 74% (inactive)
- inhibition [13]: 1.18% (inactive)

SMILES: N=C(N)c1c(O)n(C2CCCCC2)c(=O)n(C2CCCCC2)c1=O
- inhibition [1]: 0% (inactive)
- viability [2]: 2.35% (active)
- viability [3]: 2.02% (active)
- differential viability (reversal) ([4]; H69AR cells + 2 uM doxorubicin): 0.155% (inactive)
- viability [4, 14]: 1.86%
- viability [4, 15]: 2.02%
- inhibition [5]: -9.32% (inactive)
- inhibition [6]: 7.14% (inactive)

SMILES: C=CCN1C(=O)C2(C(C(=O)OCC)=C(N)Oc3c2c(=O)oc2ccccc32)c2ccccc21 (stereo not drawn)
- inhibition [1]: 0% (inactive)
- viability [7]: 61% (inactive)
- viability [2]: 108% (inactive)
- viability [3]: 98.2% (inactive)
- differential viability (reversal) ([4]; H69AR cells + 2 uM doxorubicin): -10.5% (inactive)
- viability [4, 14]: 109%
- viability [4, 15]: 98.2%
- inhibition [5]: 0.27% (inactive)
- inhibition [6]: 1.45% (inactive)

SMILES: CN1CCN(C(=O)COc2ccc(-c3nc4ccccc4s3)cc2)CC1
- growth inhibition [8]: -5.45% (inactive)
- growth inhibition [9]: 10.8% (inactive)
- viability increase [10]: -4.38% (inactive)
- viability [11]: 66.1% (inactive)
- inhibition [13]: 2.09% (inactive)

SMILES: O=c1[nH]c2ccccc2n1CCCN1CCC(n2c(=O)[nH]c3cc(Cl)ccc32)CC1
- inhibition [1]: 0% (inactive)
- viability [7]: 91% (inactive)
- viability [2]: 97.8% (inactive)
- viability [3]: 76% (inactive)
- differential viability (reversal) ([4]; H69AR cells + 2 uM doxorubicin): -6.47% (inactive)
- viability [4, 14]: 82.5%
- viability [4, 15]: 76%
- inhibition [5]: -2.47% (inactive)
- inhibition [6]: -0.17% (inactive)

SMILES: CN(C)CCN=Cc1c(O)n(-c2cccc3ccccc23)c(=O)[nH]c1=O
- inhibition [1]: 6% (inactive)
- viability [2]: 103% (inactive)
- viability [3]: 105% (inactive)
- differential viability (reversal) ([4]; H69AR cells + 2 uM doxorubicin): 11.9% (inactive)
- viability [4, 14]: 92.8%
- viability [4, 15]: 105%
- inhibition [5]: -5.87% (inactive)
- inhibition [6]: 1.9% (inactive)

SMILES: COc1ccc(CC[n+]2cc(/N=C(\C)[O-])on2)cc1OC
- inhibition [1]: 0% (inactive)
- viability [7]: 146% (inactive)
- viability [2]: 93.9% (inactive)
- viability [3]: 92.1% (inactive)
- differential viability (reversal) ([4]; H69AR cells + 2 uM doxorubicin): -3.11% (inactive)
- viability [4, 14]: 95.2%
- viability [4, 15]: 92.1%
- inhibition [5]: 0.52% (inactive)
- inhibition [6]: 4.26% (inactive)

SMILES: COc1ccc(CCn2c(O)c(C=NCCCN(C)C)c(=O)[nH]c2=O)cc1OC
- inhibition [1]: 0% (inactive)
- viability [2]: 103% (inactive)
- viability [3]: 98.1% (inactive)
- differential viability (reversal) ([4]; H69AR cells + 2 uM doxorubicin): 3.64% (inactive)
- viability [4, 14]: 94.5%
- viability [4, 15]: 98.1%
- inhibition [5]: -4% (inactive)
- inhibition [6]: -1.59% (inactive)

SMILES: CC(CCc1ccccc1)NC(C)C(O)c1ccc(O)cc1 (stereo not drawn)
- inhibition [1]: 4% (inactive)
- viability [7]: 87% (inactive)
- viability [2]: 87.5% (inactive)
- viability [3]: 97.2% (inactive)
- differential viability (reversal) ([4]; H69AR cells + 2 uM doxorubicin): 1.7% (inactive)
- viability [4, 14]: 95.5%
- viability [4, 15]: 97.2%
- inhibition [5]: -0.26% (inactive)
- inhibition [6]: -3% (inactive)

SMILES: CC1=NOC2(C)Nc3ncnn3C(c3ccccc3)C12 (stereo not drawn)
- inhibition [1]: 0% (inactive)
- viability [7]: 118% (inactive)
- viability [2]: 93% (inactive)
- viability [3]: 94.5% (inactive)
- differential viability (reversal) ([4]; H69AR cells + 2 uM doxorubicin): -3.04% (inactive)
- viability [4, 14]: 97.5%
- viability [4, 15]: 94.5%
- inhibition [5]: -6.03% (inactive)
- inhibition [6]: 7.9% (inactive)

SMILES: O=c1[nH]c2ccccc2n1C1CCN(CCCC(c2ccc(F)cc2)c2ccc(F)cc2)CC1
- inhibition [1]: 5% (inactive)
- viability [2]: 2.55% (active)
- differential viability (reversal) ([4]; H69AR cells + 2 uM doxorubicin): -0.46% (inactive)
- viability [4, 14]: 1.62%
- viability [4, 15]: 1.16%

SMILES: C[C@H]1CCC/C=C/C2C[C@H](O)CC2[C@H](O)/C=C/C(=O)O1 (stereo partly drawn)
- inhibition [1]: 0% (inactive)
- viability [7]: 120% (inactive)
- viability [2]: 7.17% (active)
- differential viability (reversal) ([4]; H69AR cells + 2 uM doxorubicin): 0.59% (inactive)
- viability [4, 14]: 1.34%
- viability [4, 15]: 1.93%
- inhibition [5]: -2.08% (inactive)
- inhibition [6]: 0% (inactive)

SMILES: Cc1c2ccncc2c(C)c2c1[nH]c1ccccc12
- inhibition [1]: 0% (inactive)
- viability [2]: 1.5% (active)
- differential viability (reversal) ([4]; H69AR cells + 2 uM doxorubicin): 0.18% (inactive)
- viability [4, 14]: 0.98%
- viability [4, 15]: 1.16%
- inhibition [5]: 1.56% (inactive)
- inhibition [6]: 3.33% (inactive)

SMILES: CC1(C)CC(=O)C=C(NCCN2CCN(C(=O)Cc3ccc(Cl)cc3)CC2)C1
- inhibition [1]: 2% (inactive)
- viability [2]: 109% (inactive)
- viability [3]: 92.4% (inactive)
- differential viability (reversal) ([4]; H69AR cells + 2 uM doxorubicin): -3.5% (inactive)
- viability [4, 14]: 95.9%
- viability [4, 15]: 92.4%
- inhibition [5]: -0.79% (inactive)
- inhibition [6]: -2.06% (inactive)
